Screening results deposited in PubChem BioAssay by National Center for Advancing Translational Sciences (NCATS).
TDP1 inh – inhibitors of human tyrosyl-DNA phosphodiesterase TDP1 | recombinant TDP1, AlphaScreen DNA substrate cleavage | Potency, µM (series often up to 130 µM), hits mostly inhibitors | actives 0.28% (n = 350,000); also: nearly all actives have a fitted effect of over 40% in size
Target sequence (Q9NUW8 whole entry, looked up): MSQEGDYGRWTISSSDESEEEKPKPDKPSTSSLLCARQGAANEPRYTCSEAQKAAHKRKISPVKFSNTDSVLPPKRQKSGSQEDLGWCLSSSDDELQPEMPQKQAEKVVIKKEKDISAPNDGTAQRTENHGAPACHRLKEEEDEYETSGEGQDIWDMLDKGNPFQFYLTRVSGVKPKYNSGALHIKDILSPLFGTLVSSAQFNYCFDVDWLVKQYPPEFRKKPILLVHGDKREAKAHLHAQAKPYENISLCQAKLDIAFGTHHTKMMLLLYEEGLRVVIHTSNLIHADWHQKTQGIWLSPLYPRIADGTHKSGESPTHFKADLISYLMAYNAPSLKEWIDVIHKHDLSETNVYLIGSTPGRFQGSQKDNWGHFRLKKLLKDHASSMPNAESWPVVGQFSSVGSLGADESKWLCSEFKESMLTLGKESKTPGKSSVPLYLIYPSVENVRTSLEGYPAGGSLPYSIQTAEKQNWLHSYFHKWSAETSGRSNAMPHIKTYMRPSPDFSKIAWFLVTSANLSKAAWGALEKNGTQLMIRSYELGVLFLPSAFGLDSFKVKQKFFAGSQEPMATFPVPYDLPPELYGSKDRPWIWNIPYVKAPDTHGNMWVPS
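AlphaScreen read-out: signal falls as enzyme removes the 3' tyrosine-FITC from a 5'-biotinylated DNA oligo (15 nM, 5 min, RT). Enzyme was E. coli-made recombinant Tdp1 at 1 nM, exposed to compound for 15 min beforehand; beads 10 ug/ml, 10 min.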
TDP1 cell CPT – DT40-hTDP1 cell growth loss with CPT. chicken DT40 Tdp1-/-;hTDP1 cells + 20 nM CPT, ATP luminescence, 48 h. Potency, µM (highest dose often 46.2 µM), actives largely listed as inhibitors. actives 12% (n = 420,000); also: nearly all actives have a fitted effect of over 55% in size
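Cell growth measured by CellTiter-Glo luminescence after a minimum 48 h, 37 C compound exposure with 20 nM CPT in Tdp1-knockout DT40 cells stably expressing hTDP1, seeded 400/well; qHTS titration format.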
CtBP-E1A blk – blocks the CtBP interaction with E1A; activity change, % (concentration not given with the values); actives 0.49% (n = 340,000); AlphaScreen GST-E1A/His-CtBP binding, 1536-well; stronger effect = lower value; in the data active = activity change below about -65%; inconclusive = mostly about -30% to -63%
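Protein mix (5X: 125 nM each GST-E1A, His-CtBP) was incubated with pinned compound 2 h at 37 deg C in dark, in 50 mM Tris pH 8.0 buffer with 300 mM NaCl. Glutathione donor and nickel acceptor beads followed; AlphaScreen signal read after 1 h.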
IL-1B inflam inh – blocks inflammasome-driven IL-1 beta release | THP-1 LPS/ATP IL-1B secretion, AlphaLISA, 16 h; stronger effect = lower value | activity change, % at 57.5 µM | actives 4.7% (n = 360,000) | AID 743279; in the data active = activity change below about -50%; inconclusive = mostly about -30% to -49%
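Secreted IL-1B measured by AlphaLISA bead assay after 16 h compound exposure of THP-1 cells; compounds (final up to 57.5 uM) added 1 h before LPS (250 ng/mL) and ATP (1.25 mM) stimulation; lower signal means less secretion.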
DT40 TDP1 no CPT – qHTS for Inhibitors of human tyrosyl-DNA phosphodiesterase 1 (TDP1): qHTS in cells in absence of CPT; AID 686978, 2013; actives 15% (n = 420,000); Potency, µM (titrated, usually from 46.2 µM), usual class: inhibitors; DT40 Tdp1-/- hTDP1 cells, no CPT, ATP luminescence, 48 h; also: nearly all actives have a fitted effect of over 55% in size
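Cells were dispensed at 400 per well, compounds added by pin tool, plates incubated ≥48 hr at 37 °C, then CellTiter-Glo added for 30 min at room temperature before luminescence reading. Line: DT40 Tdp1-/- complemented with hTDP1; camptothecin omitted.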
Six1-Eya2 inh – blocks human Six1 binding to Eya2; Q15475+O00167; AlphaScreen GST-Six1/His-Eya2 binding, biochemical; stronger effect = lower value; activity change, % (concentration not given with the values); actives 0.56% (n = 360,000); AID 651725; in the data active = activity change below about -65%; inconclusive = mostly about -30% to -63%
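AlphaScreen luminescence read after one hour at 37 °C in darkness. Pin-transferred compounds met GST-Six1 and His-Eya2 protein (5X stock 250 nM/500 nM) plus glutathione donor and Ni-chelate acceptor beads (5X, 50 ug/mL).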
Numbers stand for hits; – = inactive; ? = inconclusive; · = no result given; [ ] = remark or other dose. Rows were chosen to be rich in hits. Some 18% of all compounds tested hit in one or more screens of this group. Unless noted, calls follow the shape of the dose curve; as a rule, active = well fitted curve in the direction sought with a large enough effect; inconclusive = small, poorly fitted or top-dose-only effect, or another doubt; inactive = no such curve, though single readings can be large; an effect the other way counts as inactive or inconclusive.

SMILES	TDP1 inh	TDP1 cell CPT	CtBP-E1A blk	IL-1B inflam inh	DT40 TDP1 no CPT	Six1-Eya2 inh
O=C(Nc1ccc(Br)cc1)c1ccc(F)c(S(=O)(=O)N2CCCc3ccccc32)c1	–	11.6µM	·	·	8.2µM	·
Cc1ccc(NC(=O)N(C)C)cc1Cl	–	·	·	·	·	·
COc1cc2c(c(OC)c1OC)-c1ccc(OC)c(=O)cc1[C@H](NC(C)=O)CC2	–	0.0944µM	·	·	0.0596µM	·
OC(CNCCc1c[nH]c2ccccc12)c1ccccc1 (centres undefined)	–	–	–	-56.6	–	–
C[C@H]1CC[C@@H]2[C@@H](C)[C@H]3[C@H](C[C@H]4[C@@H]5CC=C6CC(O[C@@H]7O[C@H](CO)[C@H](O)[C@H](O[C@@H]8O[C@H](CO)[C@@H](O)[C@H](O)[C@H]8O)[C@H]7O[C@H]7O[C@@H](C)[C@H](O)[C@@H](O)[C@H]7O)CC[C@]6(C)[C@H]5CC[C@]34C)N2C1 (some centres undefined)	–	?	·	·	?	·
Clc1ccc(CNCCc2ccc3c(c2)OCO3)cc1	·	–	–	-84	–	–
COOCC1(C(=O)OC)C[C@H](c2ccc(OC)cc2)N(Cc2ccccc2OC)[C@@H]1c1ccccc1C (some centres undefined)	·	?	–	–	?	–
O=C(CN1C(=O)COc2ccccc21)N1CCC2(CC1)OCCO2	–	–	–	–	–	–
CCN(CC)c1ccc2c(cc1=O)[C@@H](NC)CCc1cc(OC)c(OC)c(OC)c1-2	·	1.16µM	–	–	1.16µM	–
CC(C)CCCC(C)C1CCC2C3CC(O)[C@@]4(O)CC(O)CC[C@@]4(C)C3CC[C@@]12C (some centres undefined)	–	?	·	·	18.4µM	·
Cn1c2ccccc2c2cnn(CC(=O)N3CCC4(CC3)OCCO4)c(=O)c21	–	·	·	·	·	·
O=C(Cc1ccccc1)N1CCN(C/C=C/c2ccccc2)CC1	–	–	–	–	?	–
C[C@H]1CCC/C=C/[C@@H]2C[C@H](O)C[C@H]2[C@H](O)/C=C/C(=O)O1	–	0.581µM	–	-52.9	0.651µM	–
Cc1ccc2c(c1)C1CN(C)CCC1N2C(=O)c1ccco1 (centres undefined)	–	–	–	–	–	–
C[C@@H]1C[C@@H]([C@H](O)CC2CC(=O)NC(=O)C2)C(=O)[C@@H](C)C1	–	0.16µM	–	-58	0.16µM	–
CCOc1ccc(/C=C/C(=O)C(C(N)=O)=C2SCCS2)cc1	–	?	–	–	?	–
CC(=O)Nc1cc(C(=O)N2CCC3(CC2)OCCO3)ccc1S(=O)(=O)c1ccc(Cl)cc1	–	–	–	–	–	–
CC(=O)O[C@@]12CO[C@@H]1C[C@H](O)[C@@]1(C)C(=O)[C@H](O)C3=C(C)[C@@H](O)C[C@@](O)([C@@H](OC(=O)c4ccccc4)C12)C3(C)C (some centres undefined)	·	9.2µM	–	–	9.2µM	–
Cc1ccc2c(c1)C1CN(C)CCC1N2C(=O)Cn1cnc2c1c(=O)n(C)c(=O)n2C (centres undefined)	–	–	–	–	–	–
Cc1cccc(CCNCc2cc3ccc(C)cc3[nH]c2=O)c1	–	23µM	–	–	?	–
O=C(Nc1ccc(Br)cc1)c1cccc(S(=O)(=O)N2CCc3ccccc32)c1	–[12.3 µM]	23.1µM	·	·	16.4µM	·
Cc1ccccc1C(=O)Nc1sc2c(c1C(=O)O)CCC(C(C)(C)C)C2 (centres undefined)	·	10µM	·	·	4.6µM	·
COc1cc2c(c3oc4cccc(O)c4c(=O)c13)C1C=CO[C@@H]1O2 (some centres undefined)	–	·	·	·	·	·
CCOc1c(Cl)cc(CNCCc2c[nH]c3ccccc23)cc1OC	–	?	·	-87	15µM	–
CCOC(=O)c1cc(CC)sc1/N=C/c1c(O)[nH]c(=S)[nH]c1=O	–	–	–	–	–	–
COc1ccc2c(c1)CCc1c(C(=O)Nc3c(C)nn(Cc4ccccc4C)c3C)noc1-2	–	23.1µM	·	·	10.3µM	·
Fc1ccc(CCNCc2ccc(Br)cc2)cc1	–	?	–	-68.0	?	–
Cc1cc2c(cc1C)NP(=S)(c1ccccc1)N2	·	–	–	–	–	–
O=c1[nH]c(=O)n(-c2ccccc2Cl)c(O)c1C=NCCN1CCCCC1	–	–	–	?	–	–
